Data as given in PubChem BioAssay (EPA / NIEHS).
The source made the active and inactive calls. How the source made its calls: active means hit-call score of the fitted dose curve at least 0.9, where 1 is the maximum; inactive means score below 0.9.

How the values were obtained:
[1] = read-out: Matrix Metallopeptidase 1 (MMP1), MMP1 (gene 4312); assay: BSK_BE3C_MMP1: BioMAP Diversity Plus: BE3C Assay for Matrix Metallopeptidase 1 (MMP1) Biomarker Activity (AID 2283024); details: primary human bronchial epithelial cells; actives raise or lower the signal
Summary of the method: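 ELISA measurement of MMP-1 after 24 h compound exposure of primary human bronchial epithelial cells. Changes in either direction fitted relative to DMSO; parallel SRB staining checked overt cytotoxicity.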

[2] = read-out: Pselectin, SELP (gene 6403); assay: BSK_4H_Pselectin: BioMAP Diversity Plus: 4H Assay for Pselectin Biomarker Activity (AID 2283026); details: primary human endothelial cells (HUVEC); actives raise or lower the signal
Summary of the method: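 ELISA of surface P-selectin on HUVEC, 24 h after dosing, with parallel SRB staining (0.1% after 10% TCA fixation, 560 nm) for overt cytotoxicity. Activity fitted in both directions relative to DMSO.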

[3] = BSK_4H_SRB: Viability Assessment in the BioMAP Diversity Plus: 4H Assay (AID 2283027); details: primary human endothelial cells (HUVEC);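 further: cells exposed to compound for 24 h before staining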;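 on AC50: curves fitted both ways versus DMSO so AC50 may be loss or gain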
Summary of the method: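 HUVEC, 24 h post-dose; 10% TCA fix, 0.1% SRB stain, A560 nm. Total protein = overt cytotoxicity, parallel to biomarker read. Bidirectional fit vs DMSO baseline.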

[4] = BSK_BE3C_SRB: Viability Assessment in the BioMAP Diversity Plus: BE3C Assay (AID 2283028); details: primary human bronchial epithelial cells;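 on AC50: fitted both ways so AC50 may mark signal gain or loss versus DMSO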
Summary of the method: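 Primary human bronchial epithelium; chemical dosing, 24 h; 10% TCA fix, 0.1% SRB stain, A560; bidirectional fit vs DMSO baseline.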

[5] = read-out: Thrombomodulin, THBD (gene 7056); assay: BSK_3C_Thrombomodulin: BioMAP Diversity Plus: 3C Assay for Thrombomodulin Biomarker Activity (AID 2283029); details: primary human endothelial cells (HUVEC); actives raise or lower the signal
Summary of the method: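 ELISA measurement of thrombomodulin on HUVEC surface 24 h after chemical dosing; activity fitted in both directions relative to DMSO vehicle.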

[6] = read-out: Urokinase-type plasminogen activator receptor (uPAR), PLAUR (gene 5329); assay: BSK_4H_uPAR: BioMAP Diversity Plus: 4H Assay for Urokinase-type plasminogen activator receptor (uPAR) Biomarker Activity (AID 2283030); details: primary human endothelial cells (HUVEC); actives raise or lower the signal
Summary of the method: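 HUVEC, 24 h post-dose; uPAR by ELISA; bidirectional fit vs DMSO baseline.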

[7] = read-out: Vascular endothelial growth factor receptor 2 (Homo sapiens) (UniProt P35968); assay: BSK_4H_VEGFRII: BioMAP Diversity Plus: 4H Assay for Vascular endothelial growth factor receptor 2 (VEGFR2) Biomarker Activity (AID 2283031); details: primary human endothelial cells (HUVEC); actives raise or lower the signal
Summary of the method: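 HUVEC (human primary), 4H system; 24 h post-dose; VEGFRII by ELISA; bidirectional curve fit vs DMSO baseline; gain or loss of signal scored.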

[8] = read-out: Human Leukocyte Antigen - DR isotype (HLADR), HLA-DRA (gene 3122); assay: BSK_BE3C_HLADR: BioMAP Diversity Plus: BE3C Assay for Human Leukocyte Antigen - DR isotype (HLADR) Biomarker Activity (AID 2283032); details: primary human bronchial epithelial cells; actives raise or lower the signal
Summary of the method: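 Cell-surface HLA-DR ELISA readout at 24 h after dosing in the BE3C primary human lung bronchial epithelial system; gain or loss of signal against DMSO, with parallel sulforhodamine B staining of total protein for overt cytotoxicity.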

[9] = read-out: Vascular cell adhesion molecule 1 (VCAM1), VCAM1 (gene 7412); assay: BSK_4H_VCAM1: BioMAP Diversity Plus: 4H Assay for Vascular cell adhesion molecule 1 (VCAM1) Biomarker Activity (AID 2283033); details: primary human endothelial cells (HUVEC); actives raise or lower the signal
Summary of the method: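 VCAM-1 ELISA read 24 h after chemical dosing of HUVEC in the BioMAP 4H system, with gain or loss of signal fitted relative to DMSO. Parallel SRB staining (560 nm) checked overt cytotoxicity.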

[10] = read-out: Monokine induced gamma interferon (MIG), CXCL9 (gene 4283); assay: BSK_BE3C_MIG: BioMAP Diversity Plus: BE3C Assay for Monokine induced gamma interferon (MIG) Biomarker Activity (AID 2283035); details: primary human bronchial epithelial cells; actives raise or lower the signal
Summary of the method: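 Dose cells (human primary bronchial epithelial), incubate 24 h, quantify MIG by ELISA, then fit concentration–response in both directions relative to DMSO control.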

[11] = read-out: Transforming growth factor beta 1 (TGFb1), TGFB1 (gene 7040); assay: BSK_BE3C_TGFb1: BioMAP Diversity Plus: BE3C Assay for Transforming growth factor beta 1 (TGFb1) Biomarker Activity (AID 2283036); details: primary human bronchial epithelial cells; actives raise or lower the signal
Summary of the method: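 ELISA readout of TGF-b1 from human lung bronchial epithelial primary cells, taken 24 h post-treatment. Gain or loss of signal fitted relative to DMSO baseline, with parallel SRB staining for overt cytotoxicity.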

[12] = read-out: Plasminogen activator inhibitor-1 (PAI1), SERPINE1 (gene 5054); assay: BSK_BE3C_PAI1: BioMAP Diversity Plus: BE3C Assay for Plasminogen activator inhibitor-1 (PAI1) Biomarker Activity (AID 2283037); details: primary human bronchial epithelial cells; actives raise or lower the signal
Summary of the method: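 PAI-1 was measured by ELISA in human primary bronchial epithelial cultures 24 h after chemical dosing, with cytotoxicity checked by SRB total-protein staining in parallel cultures. Activity was fitted in both directions relative to DMSO.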

[13] = read-out: urokinase plasminogen activator (uPA), PLAU (gene 5328); assay: BSK_BE3C_uPA: BioMAP Diversity Plus: BE3C Assay for urokinase plasminogen activator (uPA) Biomarker Activity (AID 2283038); details: primary human bronchial epithelial cells; actives raise or lower the signal
Summary of the method: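 ELISA read-out of uPA in human lung primary bronchial epithelial cultures, 24 h post-dosing. Gain or loss of signal fitted bidirectionally relative to DMSO baseline; cytotoxicity checked in parallel cultures via SRB total protein stain.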

[14] = read-out: Interleukin-6 (IL6), IL6 (gene 3569); assay: BSK_CASM3C_IL6: BioMAP Diversity Plus: CASM3C Assay for Interleukin-6 (IL6) Biomarker Activity for (AID 2283040); details: primary human coronary artery smooth muscle cells; actives raise or lower the signal
[15] = read-out: Tissue plasminogen activator (tPA), PLAT (gene 5327); assay: BSK_BE3C_tPA: BioMAP Diversity Plus: BE3C Assay for Tissue plasminogen activator (tPA) Biomarker Activity (AID 2283041); details: primary human bronchial epithelial cells; actives raise or lower the signal;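 further: tPA level quantified by ELISA one day after compound addition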
Summary of the method: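 tPA measured by ELISA 24 h after dosing human primary bronchial epithelial cells (BE3C system). Changes in either direction were fitted against DMSO. Parallel cultures were stained with SRB to flag overt cytotoxicity.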

[16] = read-out: Interleukin-8 (IL8), CXCL8 (gene 3576); assay: BSK_CASM3C_IL8: BioMAP Diversity Plus: CASM3C Assay for Interleukin-8 (IL8) Biomarker Activity (AID 2283042); details: primary human coronary artery smooth muscle cells; actives raise or lower the signal;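 further: IL-8 protein level quantified by ELISA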
[17] = read-out: Human Leukocyte Antigen - DR isotype (HLADR), HLA-DRA (gene 3122); assay: BSK_CASM3C_HLADR: BioMAP Diversity Plus: CASM3C Assay for Human Leukocyte Antigen - DR isotype (HLADR) Biomarker Activity (AID 2283043); details: primary human coronary artery smooth muscle cells; actives raise or lower the signal;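 further: cell-surface HLA-DR protein level quantified by ELISA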
[18] = BSK_3C_Vis: BioMAP Diversity Plus: 3C Assay for Morphology Visualization (AID 2283025); details: primary human endothelial cells (HUVEC);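 further: fitted both ways so gain or loss versus DMSO counts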
Summary of the method: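 Light-microscopy visualization of HUVEC cultures at 24 h post-treatment, with DMSO as baseline for bidirectional fitting.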

[19] = read-out: Urokinase-type plasminogen activator receptor (uPAR), PLAUR (gene 5329); assay: BSK_BE3C_uPAR: BioMAP Diversity Plus: BE3C Assay for Urokinase-type plasminogen activator receptor (uPAR) Biomarker Activity (AID 2283039); details: primary human bronchial epithelial cells; actives raise or lower the signal
Summary of the method: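 uPAR levels were measured by ELISA after 24 h compound treatment of primary human bronchial epithelial cells, fitted in both directions relative to DMSO. Parallel SRB staining served as the cytotoxicity read-out.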

[20] = read-out: Interferon-gamma inducible Protein 10 (IP10), CXCL10 (gene 3627); assay: BSK_BE3C_IP10: BioMAP Diversity Plus: BE3C Assay for Interferon-gamma inducible Protein 10 (IP10) Biomarker Activity (AID 2283034); details: primary human bronchial epithelial cells; actives raise or lower the signal
Summary of the method: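 IP-10 quantified by ELISA in human primary bronchial epithelial cell cultures at 24 hours post-dosing. Gain or loss of signal fitted relative to DMSO; parallel SRB staining assessed overt cytotoxicity.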

Measured: AC50

CC1=CC(=O)/C(=C(/C)O)C(=O)O1
inactive: [1] | [2] | [3] | [4] | [5] | [6] | [7] | [8] | [9] | [10] | [11] | [12] | [13] | [14] | [15] | [16] | [17]

O=C(O)c1ccccc1-n1cc(C(=O)O)c(=O)c2cc(Nc3c(F)cc(F)cc3Cl)c(Cl)cc21
inactive: [1] | [18] | [2] | [3] | [4] | [6] | [7] | [8] | [9] | [10] | [11] | [13] | [19] | [14] | [16] | [17]

O=C(OCCCCCCOC(=O)c1ccccc1)c1ccccc1
inactive: [1] | [2] | [3] | [4] | [6] | [7] | [8] | [9] | [20] | [10] | [11] | [19] | [14] | [16] | [17]

Cc1occc1C(=O)Nc1ccc(C(=O)N2CCC(F)(F)/C(=C\C(=O)N3CCC(N4CCCCC4)CC3)c3ccccc32)cc1
active: [9] 9.44 µM
inactive: [1] | [18] | [2] | [3] | [4] | [5] | [6] | [7] | [8] | [10] | [14] | [15] | [16] | [17]

O=C(O)c1ccccc1C(=O)OCc1ccccc1
inactive: [1] | [18] | [2] | [3] | [4] | [5] | [6] | [7] | [8] | [9] | [10] | [11] | [12] | [13] | [19] | [14] | [15] | [16] | [17]

CC/C(=C(/CC)c1ccc(O)cc1)c1ccc(O)cc1
active: [2] 20 µM | [3] 22.8 µM | [4] 33.6 µM | [6] 17.8 µM | [8] 23.4 µM | [9] 28.9 µM | [20] 17.1 µM | [10] 33 µM | [11] 6.47 µM | [13] 33.6 µM | [19] 31.3 µM | [16] 1.17 µM
inactive: [5] | [7] | [14] | [17]

COc1cccc([C@H](O)C2CCN(CCc3ccc(F)cc3)CC2)c1OC
active: [2] 6.42 µM | [6] 0.228 µM | [9] 12.9 µM
inactive: [18] | [3] | [4] | [5] | [7] | [8] | [10] | [11] | [14] | [16] | [17]
